Hit rate of the full screen: of about 5,500 compounds, about 2,000 (36%) were called active. Inconclusive results (about 18%) are left out. Rule as the data show it: active = normalized growth mostly below about 0.91 (no sharp cut-off); inconclusive = no clear call, values can overlap the other calls; inactive = mostly above about 0.92. The list shows a part of the results.
Experiment: chemical genetic growth profiling, strain panel (AID 1159580);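 also: tested at 20 µM; growth read once vehicle control cultures reached saturation at 30 °C; 1 = growth at the plate median or of vehicle wells; lower values mean less growth of the strain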
Settings: S. cerevisiae deletion strains, growth OD
[1] = locus YAL040C, strain CLN3, active compounds read low
[2] = locus YCL061C, strain MRC1 (second series), active compounds read low
[3] = locus YDR363W, strain ESC2, active compounds read low
[4] = locus YER002W, strain NOP16, active compounds read low
[5] = locus YNL153C, strain GIM3, active compounds read low
[6] = locus YNL175C, strain NOP13, active compounds read low
[7] = locus YNL197C, strain WHI3, active compounds read low
[8] = locus YNL224C, strain SQS1, active compounds read low
[9] = locus YOR083W, strain WHI5 (second series), active compounds read low

Measured: normalized growth

N[C@@H](Cc1cnc[nH]1)C(=O)O
inactive: locus YAL013W, strain DEP1, active compounds read low 0.963 | [1] 0.939 | [2] 0.987 | [3] 0.979 | [4] 0.991 | locus YMR307W, strain GAS1, active compounds read low 0.986 | locus YNL128W, strain TEP1, active compounds read low 0.978 | [5] 1.01 | [6] 0.989 | [7] 0.988 | [8] 0.996 | [9] 1.03

O=Nc1c(-c2c(O)[nH]c3ccccc23)[nH]c2ccccc12
active: [1] 0.529 | [4] 0.587 | [6] 0.676 | [7] 0.869 | [9] 0.46
inactive: [2] 0.997 | [3] 0.976 | locus YGR078C, strain PAC10, active compounds read low 0.985 | locus YJR075W, strain HOC1, active compounds read low 1.01 | [5] 1 | [8] 0.951

Source: PubChem BioAssay AID1159580 (chemical genetic matrix, 2015)
